From PubChem BioAssay AID1117319 (Southern Research Institute, 2015)
Among all 260,000 compounds or so, about 1,500 (0.58%) were called active. Inconclusive results (about 5%) are left out. A selection follows. Results with a measured potency or affinity are listed apart. Values without a mark were called inactive.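 The calls were made as follows: active = inhibition above a set limit at one or more doses, reproduced on every date tested; inconclusive = results disagree between test dates, or hit never tested in dose response; inactive = the rest.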

biological target: Virion infectivity factor (Human immunodeficiency virus type 1 group M subtype B (isolate BH10)) + Virion infectivity factor (Human immunodeficiency virus type 1 group M subtype B (isolate BRU/LAI)) + Virion infectivity factor (Human immunodeficiency virus type 1 group M subtype B (isolate PCV12)) + Virion infectivity factor (Human immunodeficiency virus type 1 group M subtype B (isolate HXB2)) + DNA dC->dU-editing enzyme APOBEC-3G (Homo sapiens) (UniProt P69720+P69721+P69722+P69723+Q9HC16); test: HIV-1 Vif–A3G interaction blockers – biochemical, TR-FRET, GST-Vif 1-94, biotin-A3G peptide, dose response retest, primary screen (AID 1117319); conditions: TR-FRET GST-Vif / biotin-A3G peptide binding; hits give high values;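 also: Vif residues 1-94 fused to GST binding biotinylated APOBEC3G peptide 110-148; 0% = full assay without inhibitor and 100% = GST in place of GST-Vif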

SMILES	inhibition [%]
COc1cccc(C(=S)N2CCCC2)c1OC	0.47
O=C1C2CCCN2C(=O)N1CCCN1CCN(c2ccc([N+](=O)[O-])cc2)CC1 (stereo unspecified)	-0.31
O=C1C2CCCN2C(=O)N1CCCCN1CCN(c2ccc(F)cc2)CC1 (stereo unspecified)	-0.87
COc1cccc(-n2nc(C(N)=O)c(O)cc2=O)c1	-7.89
O=C(O)CCC(=O)NNc1ncnc2ccccc12	-0.06
CC(=O)NNc1ncnc2ccccc12	16
Cc1cc(N/N=C/c2ccncc2)nc2ccccc12	8.69
COC(=O)CC1SC(=O)NC1=Nc1ccc(C)cc1 (stereo unspecified)	19.1
CCCCn1c(N)c(N(CCOC)C(=O)c2ccc(OCc3c(C)noc3C)cc2)c(=O)[nH]c1=O	5.41
O=C(CSc1ncnc2sccc12)Nc1ccccc1	-6.5
O=C(CSc1ncnc2sccc12)Nc1ccccc1F	-5.44
Cc1ccc2c(c1)C(c1ccccc1)CC(=O)O2 (stereo unspecified)	-9.94
Nn1c(SCC(=O)Nc2ccc3c(c2)OCO3)nnc1C(F)(F)F	1.55
Cn1c(SCCC#N)nnc1-c1ccc(F)cc1	11.1
O=C(O)CSc1nnc(-c2ccncc2)n1C1CCCCC1	-0.35
C/C(=C\C(=O)c1ccc(C)cc1)Nc1ccc(N2CCOCC2)cc1	11.1
COc1ccc2nc(C)cc(Nc3ccccc3OC)c2c1	-8.19
Cc1cccc(S(=O)(=O)c2c(C)cc(C)nc2Cl)c1	-4.17
COc1ccc(CN2CCN(c3nc4ccccc4s3)CC2)cc1	-11.5
Cc1ccc(CN(Cc2ccccc2)C(=S)Nc2ccccc2C)o1	13.2
CC(=O)N(C)/C=C1\Sc2ccccc2C1=O	1.33
CN(C)/C=C1/Sc2ccccc2C1=O	-7.14

SMILES	inhibition [%]
CCOC(=O)C(CC(=O)O)N1CCCCC1 (stereo unspecified)	-2.07
Cc1ccc(C(=O)Nc2ccc(F)cc2)o1	-0.54
Cc1ccc(C(=O)Nc2ccc(CC(=O)O)cc2)o1	1.07
COc1ccc(N/C=C/C(=O)C(C)(C)C)cc1	-3.89
CCOC(=O)c1ccc(N/C=C/C(=O)C(C)(C)C)cc1	5.83
CCN(CC(=O)Nc1c(F)cccc1F)C(=O)C1CC(=O)N(CCc2ccccc2)C1 (stereo unspecified)	5.22
CN(CCC#N)C(=O)CC1(Cc2ccccc2)CCOC(C)(C)C1 (stereo unspecified)	-1.26
Cc1cccc(Nc2c([N+](=O)[O-])ccc3nonc23)c1C	-5.88
Cc1cc(C)cc(NC2=NCC(=O)N2Cc2ccccc2)c1	2.08
CCOCCCNC(=O)Cn1cnc2c(cnn2-c2ccc(F)cc2)c1=O	-2.53
Cc1ccccc1N(C=O)c1ccccc1C	-8.26
COc1cccc(OCCNS(=O)(=O)c2cccc([N+](=O)[O-])c2)c1	-4.86
Oc1c(Cl)cc(CN2CCCCC2)c2cccnc12	10.4
O=[N+]([O-])c1ccc(O)c2cccnc12	-6.29
O=[N+]([O-])c1cc(F)c2cccnc2c1O	18.9
O=[N+]([O-])c1cc(Cl)c2cccnc2c1O	-6.11
CCOc1cccc(CN2CCN(c3cccc(C(F)(F)F)c3)CC2)c1O	28.2
Oc1c(CN2CCOCC2)cc(COCc2ccccc2)c2cccnc12	29.4
O=[N+]([O-])c1cc(CN2CCN(c3ccccc3)CC2)c(O)c2ncccc12	12.7
Cc1ccc([N+](=O)[O-])c2cccnc12	1.02
CCOC(=O)c1cc(-c2cccs2)[nH]n1	3.68
O=C1C(c2ccccc2)c2ccccc2N1Cc1ccccc1 (stereo unspecified)	-2.08

SMILES	inhibition [%]
CCOc1ccc(OCCn2ccnc2)cc1	-0.21
Cc1nc2ccc(NS(=O)(=O)c3cccc([N+](=O)[O-])c3)cc2s1	-2.07
O=C(NCCO)Nc1ccc2nsnc2c1	13.2
O=C(Nc1ccc2nsnc2c1)NC1CCCCC1	-12.3
O=C(Nc1ccc(N2CCOCC2)cc1)Nc1ccc2nc(-c3ccco3)c(-c3ccco3)nc2c1	16
O=C(Nc1ccc2nc(-c3cccs3)c(-c3cccs3)nc2c1)NC1CC1	-3.31
OCCCNC(=S)Nc1ccc2nc(-c3ccccn3)c(-c3ccccn3)nc2c1	16.7
COCCNC(=O)Nc1ccc2nc(-c3cccs3)c(-c3cccs3)nc2c1	13.9
COCCNC(=O)Nc1ccc2nc(C)sc2c1	3.2
Cc1nc2ccc(NC(=O)NCCCO)cc2s1	-2.1
COc1cc2[nH]c(=O)c(C(=O)NCc3ccc(C)cc3)c(O)c2cc1OC	-8.1
O=C1NC[C@H](c2ccccc2)N(CCc2cc(C(F)(F)F)cc(C(F)(F)F)c2)C1=O	-3.13
COC(=O)c1sc2nc(C)c([N+](=O)[O-])c(C)c2c1N	6.2
CC(C)c1nnc(NC(=O)CC(=O)Nc2ccccc2C(=O)O)s1	15.4
CCOC(=O)c1c(NC(=O)COC(=O)CCOc2ccc(OCC)cc2)sc(C(=O)N(C)C)c1C	-2.2
Cc1nc(CC(=O)Nc2nccs2)cs1	-1.06
COC(=O)C1=C(C(=O)OC)[C@@H]2Nc3ccccc3[C@@]23C[C@@H](C(=O)OC)N=C3N1	0.57
CN(CC(=O)Nc1ccccc1N1CCOCC1)S(=O)(=O)c1ccc(F)cc1	4.33
O=C(c1ccc(Cl)cc1)c1cnc(-c2ccc(Cl)cc2)s1	-4.73
O=C(CCCCl)Nc1c2c(nn1-c1ccccc1)CSC2	-3.73
Cc1cc2nc(C3CCN(Cc4nnnn4Cc4cccs4)CC3)[nH]c2cc1C	1.05
COC(=O)C1CC(c2ccccc2)N(c2ccccc2)O1 (stereo unspecified)	-1.63
